Records with an inconclusive call do not appear. Entries that show only a call come without a potency. The source made the active and inactive calls. The call rests on the fitted dose curve; in most records, active means well fitted curve in the direction sought with a large enough effect; inconclusive means small, poorly fitted or top-dose-only effect, or another doubt; inactive means no such curve, though single readings can be large; an effect the other way counts as inactive or inconclusive.
Columns and labels:
HEK293T [1] = assay: qHTS assay to identify novel small-molecules to repurpose for Merkel cell carcinoma treatment (AID 1296009); settings: MCC and control cell lines, CellTiter-Glo viability, 72 h; at 44.8 µM (top of the series) unless noted; further: nearly all actives have a fitted effect of over 60% in size
Summary of the method: (§1)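 Cells were incubated with compound for 72 hr at 37 degree celsius before CellTiter-Glo addition. Luminescence was normalized with no-cell wells as full cytotoxicity and DMSO as baseline.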

MCC-13 = assay: as above; settings: MCC and control cell lines, CellTiter-Glo viability, 72 h; series mostly up to 46 µM
Summary of the method: as §1

MCC-26 = assay: as above; settings: MCC and control cell lines, CellTiter-Glo viability, 72 h; series mostly up to 46 µM
Summary of the method: as §1

MKL-1 = assay: as above; settings: MCC and control cell lines, CellTiter-Glo viability, 72 h; series mostly up to 46 µM
Summary of the method: as §1

MKL-2 = assay: as above; settings: MCC and control cell lines, CellTiter-Glo viability, 72 h; series mostly up to 46 µM
Summary of the method: as §1

NIH3T3 = assay: as above; settings: MCC and control cell lines, CellTiter-Glo viability, 72 h; at 44.8 µM (top of the series) unless noted
Summary of the method: as §1

UISO = assay: as above; settings: MCC and control cell lines, CellTiter-Glo viability, 72 h; series mostly up to 46 µM
Summary of the method: as §1

WaGa = assay: as above; settings: MCC and control cell lines, CellTiter-Glo viability, 72 h; series mostly up to 46 µM
Summary of the method: as §1

C33A = assay: Primary qHTS to identify gynecologic anti-cancer compounds using libraries of approved drugs and bioactive compounds (AID 1345084); settings: Gynecologic cancer cell panel viability, ATPlite luminescence, 48 h; series mostly up to 57.5 µM; further: nearly all actives have a fitted effect of over 55% in size
Summary of the method: (§2)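 Cell viability after 48 h drug treatment, ATPlite luminescence readout; five doses.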

CAOV3 = assay: as above; settings: Gynecologic cancer cell panel viability, ATPlite luminescence, 48 h; series mostly up to 57.5 µM
Summary of the method: as §2

CASKI = assay: as above; settings: Gynecologic cancer cell panel viability, ATPlite luminescence, 48 h; series mostly up to 57.5 µM
Summary of the method: as §2

Es-2 = assay: as above; settings: Gynecologic cancer cell panel viability, ATPlite luminescence, 48 h; series mostly up to 57.5 µM
Summary of the method: as §2

HeLa = assay: as above; settings: Gynecologic cancer cell panel viability, ATPlite luminescence, 48 h; series mostly up to 57.5 µM
Summary of the method: as §2

Hek293T [2] = assay: as above; settings: Gynecologic cancer cell panel viability, ATPlite luminescence, 48 h, control line for the selectivity index; series mostly up to 57.5 µM
Summary of the method: as §2

JEG-3 = assay: as above; settings: Gynecologic cancer cell panel viability, ATPlite luminescence, 48 h; series mostly up to 57.5 µM
Summary of the method: as §2

OV90 = assay: as above; settings: Gynecologic cancer cell panel viability, ATPlite luminescence, 48 h; series mostly up to 57.5 µM
Summary of the method: as §2

PA-1 = assay: as above; settings: Gynecologic cancer cell panel viability, ATPlite luminescence, 48 h; series mostly up to 57.5 µM
Summary of the method: as §2

SKOV3 = assay: as above; settings: Gynecologic cancer cell panel viability, ATPlite luminescence, 48 h; series mostly up to 57.5 µM
Summary of the method: as §2

Tov-21-G = assay: as above; settings: Gynecologic cancer cell panel viability, ATPlite luminescence, 48 h; series mostly up to 57.5 µM
Summary of the method: as §2

HACAT = assay: qHTS assay to identify novel small-molecules to repurpose for Merkel cell carcinoma treatment (AID 1296009); settings: MCC and control cell lines, CellTiter-Glo viability, 72 h; at 44.8 µM (top of the series) unless noted; further: nearly all actives have a fitted effect of over 60% in size
Summary of the method: as §1
Potency means the concentration at half of the fitted maximal effect.

Compound | outcome (HEK293T [1]) | Potency (MCC-13) | Potency (MCC-26) | Potency (MKL-1) | Potency (MKL-2) | outcome (NIH3T3) | Potency (UISO) | Potency (WaGa) | Potency (C33A) | Potency (CAOV3) | Potency (CASKI) | Potency (Es-2) | Potency (HeLa) | Potency (Hek293T [2]) | Potency (JEG-3) | Potency (OV90) | Potency (PA-1) | Potency (SKOV3) | Potency (Tov-21-G) | outcome (HACAT)
CCOc1ccccc1OCC1CNCCO1 (configuration not stated) | inactive | inactive | inactive | inactive | inactive | inactive | inactive | inactive | inactive | inactive | inactive | inactive | inactive | inactive | inactive | inactive | inactive | inactive | inactive | –
CCOC(=O)O[C@]1(C(=O)OCCl)CC[C@H]2[C@@H]3CCC4=CC(=O)C=C[C@]4(C)[C@H]3[C@@H](O)C[C@@]21C | inactive | inactive | inactive | inactive | inactive | inactive | inactive | inactive | inactive | – | inactive | inactive | inactive | inactive | inactive | inactive | inactive | – | inactive | –
O=C1CC2(CCCC2)CC(=O)N1CCNCC1COc2ccccc2O1 (configuration not stated) | inactive | inactive | inactive | inactive | inactive | – | inactive | inactive | inactive | inactive | inactive | inactive | inactive | inactive | inactive | inactive | inactive | inactive | inactive | –
Cc1c(F)cc2c(=O)c(C(=O)O)cn3c2c1CCC3C (configuration not stated) | inactive | inactive | inactive | inactive | inactive | – | inactive | inactive | inactive | inactive | inactive | inactive | inactive | inactive | inactive | inactive | inactive | inactive | inactive | –
Nc1ccc(C(=O)N2CC3CC(CN(Cc4ccccc4)C3)C2)cc1 | inactive | inactive | inactive | inactive | inactive | inactive | inactive | inactive | inactive | inactive | inactive | inactive | inactive | inactive | inactive | – | inactive | inactive | inactive | –
CCCC(=O)OCOC(=O)C1=C(C)NC(C)=C(C(=O)OC)C1c1cccc(Cl)c1Cl (configuration not stated) | – | inactive | – | inactive | inactive | – | inactive | inactive | inactive | – | inactive | inactive | inactive | inactive | inactive | inactive | inactive | – | inactive | inactive
CC(CCc1ccc2c(c1)OCO2)NN (configuration not stated) | inactive | inactive | inactive | inactive | inactive | inactive | inactive | inactive | inactive | inactive | inactive | inactive | inactive | inactive | inactive | inactive | inactive | – | inactive | –
COc1cc(NS(=O)(=O)c2ccc(N)cc2)nc(C)n1 | inactive | inactive | inactive | inactive | inactive | – | inactive | inactive | inactive | inactive | inactive | inactive | inactive | inactive | inactive | inactive | inactive | inactive | inactive | –
CC(=O)CC/C=C(\C)CC/C=C(\C)CC/C=C(\C)CCC=C(C)C | inactive | inactive | inactive | inactive | inactive | – | inactive | inactive | inactive | inactive | inactive | inactive | inactive | inactive | inactive | inactive | inactive | inactive | inactive | –
O=C(O)Cn1cnnn1 | inactive | inactive | inactive | inactive | inactive | – | inactive | inactive | inactive | inactive | inactive | inactive | inactive | inactive | inactive | inactive | inactive | inactive | inactive | –
O=C(OCCN1CCOCC1)c1cccnc1Nc1cccc(C(F)(F)F)c1 | – | inactive | – | inactive | inactive | – | inactive | – | inactive | inactive | inactive | inactive | inactive | inactive | inactive | – | inactive | inactive | inactive | inactive
CCOc1c(N2CCOCC2)cnn(C)c1=O | inactive | inactive | inactive | inactive | inactive | – | inactive | inactive | inactive | inactive | inactive | inactive | inactive | inactive | inactive | inactive | inactive | inactive | inactive | –
OC[C@]1(O)OC[C@@H](O)[C@H](O)[C@@H]1O | inactive | inactive | inactive | inactive | inactive | inactive | inactive | inactive | inactive | inactive | inactive | inactive | inactive | inactive | inactive | inactive | inactive | inactive | inactive | –
c1ccc2c(c1)CCc1ccccc1N2 | inactive | inactive | inactive | inactive | inactive | inactive | inactive | inactive | inactive | inactive | inactive | inactive | inactive | inactive | inactive | inactive | inactive | 22.4 µM (active) | inactive | –
Nc1ncnc2c1ncn2Cc1c(F)cccc1Cl | inactive | inactive | inactive | inactive | inactive | inactive | inactive | inactive | inactive | – | inactive | inactive | inactive | inactive | inactive | inactive | inactive | inactive | inactive | –
O=C(CO)[C@@H](O)[C@H](O)[C@@H](O)CO | inactive | inactive | inactive | inactive | inactive | inactive | inactive | inactive | inactive | inactive | inactive | inactive | inactive | inactive | inactive | inactive | inactive | – | inactive | –
CC(=O)OC[C@H]1O[C@@H](OC(C)=O)[C@H](OC(C)=O)[C@@H]1OC(C)=O | – | inactive | inactive | inactive | inactive | inactive | inactive | inactive | inactive | inactive | inactive | inactive | inactive | inactive | inactive | inactive | inactive | inactive | inactive | –
CC(=O)OCC[N+](C)(C)C | inactive | inactive | inactive | inactive | – | – | inactive | – | inactive | inactive | inactive | inactive | inactive | inactive | inactive | inactive | inactive | inactive | inactive | –
C[C@]12CCC(=O)C=C1CC[C@@H]1[C@@H]2[C@@H](O)C[C@@]2(C)[C@H]1CC[C@]2(O)C(=O)COC(=O)CCC(=O)O | – | inactive | inactive | inactive | inactive | inactive | inactive | inactive | inactive | inactive | inactive | inactive | inactive | inactive | inactive | inactive | inactive | inactive | inactive | –
O=c1[nH]c(=O)n([C@H]2O[C@H](CO)[C@@H](O)[C@@H]2O)cc1/C=C\Br | inactive | inactive | inactive | inactive | inactive | – | inactive | inactive | inactive | inactive | inactive | inactive | inactive | inactive | inactive | inactive | inactive | – | inactive | –
CCNC(=O)NCCCOc1cccc(CN2CCCCC2)c1 | – | inactive | inactive | inactive | inactive | inactive | inactive | inactive | inactive | inactive | inactive | inactive | inactive | inactive | inactive | – | inactive | inactive | inactive | –
CCCCOCCOC(=O)c1cccnc1 | inactive | inactive | inactive | inactive | inactive | – | inactive | inactive | inactive | inactive | inactive | inactive | inactive | inactive | inactive | inactive | inactive | inactive | inactive | –
CC(C)(C)NCC(O)COc1ccccc1OCC1CCCO1 (configuration not stated) | – | inactive | inactive | inactive | inactive | inactive | inactive | inactive | inactive | inactive | inactive | inactive | inactive | inactive | inactive | inactive | inactive | inactive | inactive | –
CCOC(=O)c1ccc(O)c(O)c1 | inactive | – | inactive | 5.96 µM (active) | – | – | – | – | inactive | inactive | inactive | inactive | inactive | inactive | inactive | inactive | – | – | inactive | –
C#CC(C)(CC)OC(=O)c1ccccc1C(=O)O (configuration not stated) | – | inactive | inactive | inactive | inactive | inactive | inactive | inactive | inactive | inactive | inactive | inactive | inactive | inactive | inactive | inactive | inactive | inactive | inactive | –
C#Cc1ccc(-c2ccccc2F)cc1 | – | inactive | inactive | inactive | inactive | inactive | inactive | inactive | inactive | inactive | inactive | inactive | inactive | inactive | inactive | inactive | inactive | inactive | inactive | –
COc1ccccc1OCC1CNC(=O)O1 (configuration not stated) | – | inactive | inactive | inactive | inactive | inactive | inactive | inactive | inactive | inactive | inactive | inactive | inactive | inactive | inactive | inactive | inactive | – | inactive | –
Nc1nc(=O)n([C@@H]2O[C@H](CO)[C@@H](O)[C@@H]2F)cc1I | inactive | – | inactive | inactive | inactive | – | – | – | inactive | inactive | inactive | inactive | inactive | inactive | inactive | inactive | inactive | inactive | inactive | –
Cc1ncc([N+](=O)[O-])n1C | inactive | inactive | inactive | inactive | inactive | – | inactive | inactive | inactive | – | inactive | inactive | inactive | inactive | inactive | inactive | inactive | – | inactive | –

Source: PubChem BioAssay (NCATS)
